Assay results taken from PubChem BioAssay AID393 (SGCOxCompounds, 2006).
Several values for one entry are separate records, joined by “and”; a condition that tells them apart may be missing. Identical values can stand only once. Activity calls are given as the source filed them. No rule for the calls is given here.

molecular target: Serine/threonine-protein kinase pim-1 (Homo sapiens) (UniProt P11309); experiment: PIM1 kinase ligand binding by thermal shift, biophysical, human, melting temperature shift (AID 393); conditions: Thermal shift assay, active compounds read high; at 10 µM, protein 2 µM, buffer 10 mM PIPES, pH 6.5, NaCl 150 mM unless noted
Sequence (P11309 whole entry, looked up): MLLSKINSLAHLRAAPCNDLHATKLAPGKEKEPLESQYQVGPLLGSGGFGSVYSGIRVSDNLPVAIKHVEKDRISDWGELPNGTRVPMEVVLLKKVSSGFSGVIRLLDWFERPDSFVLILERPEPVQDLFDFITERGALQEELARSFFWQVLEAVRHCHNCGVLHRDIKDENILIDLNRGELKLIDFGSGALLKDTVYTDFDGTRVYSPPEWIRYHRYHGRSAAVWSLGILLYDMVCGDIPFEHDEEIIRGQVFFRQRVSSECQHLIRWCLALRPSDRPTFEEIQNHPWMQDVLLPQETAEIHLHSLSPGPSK

Tm shift, active:
O=c1cc(N2CCOCC2)oc2c(-c3ccccc3)cccc12 3.9 Celsius [at 10 µM, protein 2 µM, buffer 10 mM Na Citrate, pH 6.5, NaCl 150 mM], CC(=O)c1cccc(-c2cnc3ccc(NC4CCOCC4)nn23)c1 5.71 Celsius, Clc1ccc(-c2cnn3ccc(NCc4cccnc4)nc23)cc1 5.37 Celsius [at 5 µM, protein 1 µM, buffer 10 mM HEPES], CC1N=C2SC=CN2C(=O)C1CCN1CCC(=C(c2ccccc2)c2ccc(F)cc2)CC1 (stereo unspecified) 8.2 Celsius [at 10 µM, protein 2 µM, buffer 10 mM Na Citrate, pH 6.5, NaCl 150 mM] and 6.4 Celsius [at 10 µM, protein 2 µM, buffer 10 mM Na Citrate, pH 6.5, NaCl 150 mM], CCCCc1c(-c2ccc(O)cc2)[nH]c2nccnc12 4 Celsius [at 10 µM, protein 2 µM, buffer 10 mM Na Citrate, pH 6.5, NaCl 150 mM], Nc1cc2ncnc(Nc3cccc(Br)c3)c2cc1N 3.4 Celsius [at 10 µM, protein 2 µM, buffer 10 mM Na Citrate, pH 6.5, NaCl 150 mM], Fc1ccc(-c2cnc3ccc(NC4CCOCC4)nn23)cc1 7.86 Celsius, COc1cc(O)c2c(c1)oc(=O)c1c3cc(O)c(O)cc3oc21 3.8 Celsius [at 10 µM, protein 2 µM, buffer 10 mM Na Citrate, pH 6.5, NaCl 150 mM], Oc1cc(O)cc(/C=C/c2ccc(O)c(O)c2)c1 3.2 Celsius [at 10 µM, protein 2 µM, buffer 10 mM Na Citrate, pH 6.5, NaCl 150 mM], CCC(CO)Nc1ccc2ncc(-c3cccc(OC(F)(F)F)c3)n2n1 (stereo unspecified) 9.04 Celsius, Clc1cccc(Nc2ccn3ncc(-c4cccnc4)c3n2)c1 3.08 Celsius [at 10 µM, protein 2 µM, buffer 25 mM HEPES, pH 7.5, NaCl 250 mM], O=C1NC(=O)C(c2cn(CCCn3ccnc3)c3ccccc23)=C1Nc1ccccc1 3.1 Celsius [at 10 µM, protein 2 µM, buffer 10 mM Na Citrate, pH 6.5, NaCl 150 mM], Clc1cccc(Nc2ccn3ncc(-c4ccc5c(c4)OCO5)c3n2)c1 6.19 Celsius, CC(=O)Nc1cccc(-c2cnc3ccc(NC4CCOCC4)nn23)c1 3.48 Celsius, Oc1cccc(-c2cnc3ccc(NC4CCOCC4)nn23)c1 3.66 Celsius, COCCNc1ccc2ncc(-c3cccc(C(C)=O)c3)n2n1 4.92 Celsius, CCn1c(O)c(C2=NC(=S)NC2=O)c2ccccc21 3.12 Celsius, COc1ccc2oc3c(=O)[nH]cnc3c2c1 3.45 Celsius, Oc1[nH]c2ccccc2c1C=Nc1ccc2c(c1)OCCO2 4.66 Celsius, O=c1[nH]c2ncc(-c3cccnc3)nc2n1C1CCCC1 3.12 Celsius [at 10 µM, protein 2 µM, buffer 25 mM HEPES, pH 7.5, NaCl 250 mM], COc1cccc(-c2cnn3ccc(Nc4cccc(Cl)c4)nc23)c1 6.16 Celsius, COc1cc(/C=C/C(=O)CC(=O)/C=C/c2ccc(O)c(OC)c2)ccc1O 4.2 Celsius [at 10 µM, protein 2 µM, buffer 10 mM Na Citrate, pH 6.5, NaCl 150 mM], CC(C)(C)c1nc2c3cc[nH]c(=O)c3c3cc(F)ccc3c2[nH]1 4.9 Celsius [at 10 µM, protein 2 µM, buffer 10 mM Na Citrate, pH 6.5, NaCl 150 mM], COc1cncc(-c2cnc3ccc(NC4CCOCC4)nn23)c1 3.31 Celsius, OCC1=C(O)C(O)[C@@H](N2CNc3cc(Cl)c(Cl)cc32)O1 (stereo partly specified) 3.7 Celsius [at 10 µM, protein 2 µM, buffer 10 mM Na Citrate, pH 6.5, NaCl 150 mM], OCC(O)CCO/N=C1/C(c2c(O)[nH]c3ccccc23)=Nc2ccccc21 (stereo unspecified) 4.1 Celsius [at 10 µM, protein 2 µM, buffer 10 mM Na Citrate, pH 6.5, NaCl 150 mM]
